These results are taken from PubChem BioAssay.

Assay [1] is described as follows: small molecules captured by biotinylated probe aFSTL3 – biochemical, small-molecule microarray, fluorescence 635/667, stem cell growth factor project, primary screen (AID 1064).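 Note: measures binding of the biotinylated anti-FSTL3 antibody to printed compounds.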 The settings on record: higher = more signal.
Assay [2] can be described thus: binders from COS7 lysate, DM2A8 probe, primary screen, torsin A project, cell lysate, small-molecule microarray, fluorescence 635/667 (AID 1065). As to conditions: higher = more signal, COS7 lysate expressing mutant human TOR1A.
A short description of assay [3]: small molecules captured by biotinylated probe aFGF2 – biochemical, small-molecule microarray, fluorescence 635/667, stem cell growth factor project, primary screen (AID 1067).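 Note: measures binding of biotinylated aFGF2 protein to printed compounds on slides; z-score merges feature fluorescence and signal-to-noise across triplicate slides.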 As to conditions: higher = more signal.
Assay [4] can be described thus: small molecules captured by biotinylated probe aFGF10 – biochemical, small-molecule microarray, fluorescence 635/667, stem cell growth factor project, primary screen (AID 1071).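 Note: score merges 667 nm spot intensity and signal to noise from triplicate slides.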 The settings on record: higher = more signal.
The target of assay [5] is Neurogenic locus notch homolog protein 2 (Homo sapiens) (UniProt Q04721). The experiment in a line: small molecules binding Notch2 protein – biochemical, small-molecule microarray, 635 nm fluorescence, stem cell growth factors, primary screen (AID 1073). As to conditions: higher = more signal.
For assay [6], the target named is Pro-neuregulin-1, membrane-bound isoform (Homo sapiens) (UniProt Q02297). In words: small molecules binding neuregulin-1 protein – biochemical, small-molecule microarray, fluorescence 635/667, psychiatric disease protein project, primary screen (AID 1075).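 Note: score combines 667 nm spot fluorescence with signal to noise.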 As to conditions: NRG1 binding, 635 nm fluorescence, higher = more signal.
Assay [7] has as its system Neuregulin-1 EGF-like domain. In words: small molecules binding NRG1 EGF domain – biochemical, small-molecule microarray, 635 nm fluorescence, primary screen (AID 1081).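 Note: binding of the protein to compounds printed on small-molecule microarray slides.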 The settings on record: higher = more signal.
Assay [8] can be described thus: FRG1 expression reporter modulators in myotubes – cell-based, C2C12 myotubes, firefly/Renilla luciferase, luminescence, FRG1 inhibition for FSHD, primary screen (AID 1084). As to conditions: FRG1 promoter luciferase, higher = more signal, called active from +8 up or from −8 down.
Assay [9] is described as follows: small molecules captured by biotinylated probe aFST – biochemical, small-molecule microarray, fluorescence 635/667, stem cell growth factor project, primary screen (AID 1086).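 Note: score merges 667 nm fluorescence with signal-to-noise of each printed compound spot.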 As to conditions: higher = more signal.
Assay [10] is described as follows: binders of probe aHhip on microarray, primary screen, stem cell growth factor project, biochemical, small-molecule microarray, fluorescence 635/667 (AID 1087).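 Note: score merges spot fluorescence at 667nm with spot signal to noise ratio.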 The settings on record: higher = more signal.
For assay [11], the system named is PRMT1 (protein arginine N-methyltransferase 1). In words: small molecules binding arginine methyltransferase PRMT1 – biochemical, small-molecule microarray, 635 nm fluorescence, primary screen (AID 1088).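 Note: binding of Prmt1 protein to compounds spotted on small-molecule microarray slides.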 The settings on record: higher = more signal.
The nature of assay [12]: growth effects on S. cerevisiae YJM789 – YJM789 clinical isolate, OD600, 24 h, basal, primary screen (AID 1089).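 Note: growth of clinical yeast isolate S. cerevisiae YJM 789 seeded 1000 cells per well; test concentration not given here.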 The settings on record: higher = more signal, called active from +8 up or from −8 down.
Assay [13] is described as follows: S. pombe growth modifiers, basal conditions – strain 972, OD600, 24 h, no modulator, primary screen (AID 1090).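 Note: basal condition with compound alone and no growth modifier present; test concentration not given here.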 The settings on record: S. pombe 972 growth, higher = more signal, called active from +8 up or from −8 down.
Assay [14] in a line: budding yeast growth modifiers under rapamycin – strain BY4716, OD600, 96 h, primary screen (AID 1091). Note: test concentration not given here. The settings on record: S. cerevisiae BY4716 + rapamycin, higher = more signal, called active from +8 up or from −8 down.
Assay [15] has as its target Torsin-1A-interacting protein 2 (Homo sapiens) (UniProt Q8NFQ8). The experiment in a line: small molecules binding lysate-expressed LULL1 – cell lysate, human LULL1 lysate, 635/667 nm fluorescence, primary screen (AID 1092).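 Note: probe is lysate of COS7 cells overexpressing human LULL1; score merges per-feature 667 nm fluorescence with signal-to-noise.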 As to conditions: small-molecule microarray, hLULL1 lysate binding, 635 nm fluorescence; higher = more signal.
Assay [16] can be described thus: optical density change of DRC41 E. coli – strain DRC41, OD650, 24 h, E. coli filamentation project, primary screen (AID 1093).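 Note: MC1000 strain lacking acrAB efflux and sulA so SOS filamentation is blocked; test concentration not given here.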 The settings on record: E. coli DRC41 growth, higher = more signal, called active from +8 up or from −8 down.
The nature of assay [17]: probe aLefty2 binding to arrayed compounds – biochemical, biotinylated probe, 635/667 nm fluorescence, primary screen (AID 1094).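 Note: score merges spot fluorescence near 667 nm with spot signal-to-noise ratio.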 As to conditions: small-molecule microarray, higher = more signal.
In assay [18] the test system is Noggin (protein binding on small-molecule microarray). The experiment in a line: small molecules binding Noggin protein – biochemical, 635/667 nm fluorescence, primary screen (AID 1095).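 Note: score merges 667 nm feature fluorescence with signal to noise over triplicate slides.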 As to conditions: 635 nm fluorescence, higher = more signal.
Assay [19] concerns the target Neurogenic locus notch homolog protein 3 (Homo sapiens) (UniProt Q9UM47). The experiment in a line: small molecules binding NOTCH3 protein – biochemical, 635/667 nm fluorescence, primary screen (AID 1096). As to conditions: small-molecule microarray, 635 nm fluorescence, higher = more signal.
Assay [20] is described as follows: probe aEGFR binding to arrayed compounds – biochemical, biotinylated probe, 635/667 nm fluorescence, primary screen (AID 1097).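 Note: probe is a biotinylated anti-EGFR antibody binding compounds printed on slides; score combines fluorescence near 667 nm and signal to noise of each spot.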 As to conditions: small-molecule microarray, higher = more signal.

Active and inactive are the calls of the source.

Sequence of Pro-neuregulin-1, membrane-bound isoform (Homo sapiens) (Q02297 whole entry, looked up, the tested form may be a part, canonical isoform): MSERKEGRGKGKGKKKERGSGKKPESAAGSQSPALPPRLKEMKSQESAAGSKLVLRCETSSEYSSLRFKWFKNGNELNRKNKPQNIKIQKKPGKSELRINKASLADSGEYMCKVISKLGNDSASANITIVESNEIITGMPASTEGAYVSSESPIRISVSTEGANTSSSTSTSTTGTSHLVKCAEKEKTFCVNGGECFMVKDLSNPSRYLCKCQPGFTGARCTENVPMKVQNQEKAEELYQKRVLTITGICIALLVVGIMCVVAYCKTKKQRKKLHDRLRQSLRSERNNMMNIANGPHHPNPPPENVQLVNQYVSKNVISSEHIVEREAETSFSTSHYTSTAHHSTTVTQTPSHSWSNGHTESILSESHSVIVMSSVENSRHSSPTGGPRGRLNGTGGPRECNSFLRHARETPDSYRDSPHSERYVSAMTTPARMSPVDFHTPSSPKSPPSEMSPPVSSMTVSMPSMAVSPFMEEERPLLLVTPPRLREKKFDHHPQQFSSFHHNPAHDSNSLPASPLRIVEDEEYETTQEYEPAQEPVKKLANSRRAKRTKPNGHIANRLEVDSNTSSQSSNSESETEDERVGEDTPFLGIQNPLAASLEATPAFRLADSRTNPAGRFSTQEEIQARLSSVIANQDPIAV
Sequence of Neurogenic locus notch homolog protein 3 (Homo sapiens) (Q9UM47 whole entry, looked up): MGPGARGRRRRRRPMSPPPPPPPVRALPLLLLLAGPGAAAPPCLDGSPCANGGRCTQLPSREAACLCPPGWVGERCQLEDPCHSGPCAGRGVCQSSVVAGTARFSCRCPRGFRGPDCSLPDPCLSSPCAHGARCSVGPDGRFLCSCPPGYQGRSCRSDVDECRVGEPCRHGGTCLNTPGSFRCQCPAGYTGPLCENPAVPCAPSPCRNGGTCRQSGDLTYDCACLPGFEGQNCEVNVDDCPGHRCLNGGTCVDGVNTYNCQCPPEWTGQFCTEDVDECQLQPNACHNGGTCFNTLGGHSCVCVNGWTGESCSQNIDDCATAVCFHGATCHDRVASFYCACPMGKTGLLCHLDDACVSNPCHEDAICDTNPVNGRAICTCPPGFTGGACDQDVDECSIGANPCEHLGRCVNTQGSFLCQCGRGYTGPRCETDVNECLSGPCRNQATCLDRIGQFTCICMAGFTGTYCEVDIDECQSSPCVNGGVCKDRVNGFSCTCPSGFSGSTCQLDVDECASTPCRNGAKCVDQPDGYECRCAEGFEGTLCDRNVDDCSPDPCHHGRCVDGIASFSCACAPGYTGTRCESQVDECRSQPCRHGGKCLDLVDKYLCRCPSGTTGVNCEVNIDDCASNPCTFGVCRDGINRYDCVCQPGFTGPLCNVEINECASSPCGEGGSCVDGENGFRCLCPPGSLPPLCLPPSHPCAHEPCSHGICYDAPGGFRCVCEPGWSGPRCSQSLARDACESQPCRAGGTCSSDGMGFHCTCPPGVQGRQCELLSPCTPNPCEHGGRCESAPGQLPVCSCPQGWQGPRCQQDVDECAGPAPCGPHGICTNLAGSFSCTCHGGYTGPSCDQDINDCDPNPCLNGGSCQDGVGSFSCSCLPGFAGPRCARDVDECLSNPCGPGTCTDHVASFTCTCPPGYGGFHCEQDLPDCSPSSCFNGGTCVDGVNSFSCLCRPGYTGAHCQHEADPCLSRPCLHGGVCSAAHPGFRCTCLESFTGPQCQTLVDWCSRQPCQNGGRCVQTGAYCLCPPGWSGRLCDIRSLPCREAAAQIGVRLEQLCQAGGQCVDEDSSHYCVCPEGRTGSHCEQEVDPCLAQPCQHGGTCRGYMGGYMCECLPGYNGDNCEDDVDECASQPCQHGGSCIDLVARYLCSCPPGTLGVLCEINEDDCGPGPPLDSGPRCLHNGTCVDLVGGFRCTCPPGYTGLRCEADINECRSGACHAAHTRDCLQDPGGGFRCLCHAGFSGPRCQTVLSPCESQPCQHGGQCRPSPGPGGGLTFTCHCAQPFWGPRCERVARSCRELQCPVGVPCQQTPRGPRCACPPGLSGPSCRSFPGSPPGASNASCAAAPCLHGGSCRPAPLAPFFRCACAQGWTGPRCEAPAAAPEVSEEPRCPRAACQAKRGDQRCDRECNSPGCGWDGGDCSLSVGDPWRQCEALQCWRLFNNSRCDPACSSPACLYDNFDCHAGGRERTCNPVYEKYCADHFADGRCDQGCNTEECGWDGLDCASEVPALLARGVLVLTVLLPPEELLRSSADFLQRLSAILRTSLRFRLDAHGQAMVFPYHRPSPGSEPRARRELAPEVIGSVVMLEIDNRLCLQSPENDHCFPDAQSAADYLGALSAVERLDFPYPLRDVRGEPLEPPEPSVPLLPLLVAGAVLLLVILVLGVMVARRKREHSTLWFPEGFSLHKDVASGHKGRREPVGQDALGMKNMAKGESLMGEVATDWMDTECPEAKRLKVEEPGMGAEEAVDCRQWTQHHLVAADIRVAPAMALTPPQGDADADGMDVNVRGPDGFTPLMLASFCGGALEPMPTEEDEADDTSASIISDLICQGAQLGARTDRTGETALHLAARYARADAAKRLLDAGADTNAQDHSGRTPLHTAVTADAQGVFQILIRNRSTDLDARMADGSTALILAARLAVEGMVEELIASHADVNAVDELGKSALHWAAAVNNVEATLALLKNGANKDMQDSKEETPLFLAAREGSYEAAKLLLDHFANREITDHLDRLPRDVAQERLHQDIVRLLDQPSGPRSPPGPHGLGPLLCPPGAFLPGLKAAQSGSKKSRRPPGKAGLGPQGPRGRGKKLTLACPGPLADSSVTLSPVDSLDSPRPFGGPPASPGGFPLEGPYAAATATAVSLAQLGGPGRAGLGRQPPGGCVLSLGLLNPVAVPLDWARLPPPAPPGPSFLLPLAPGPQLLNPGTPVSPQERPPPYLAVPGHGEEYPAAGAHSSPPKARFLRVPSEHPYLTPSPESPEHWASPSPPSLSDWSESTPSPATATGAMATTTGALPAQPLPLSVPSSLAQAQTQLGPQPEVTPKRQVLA
Sequence of Torsin-1A-interacting protein 2 (Homo sapiens) (Q8NFQ8 whole entry, looked up): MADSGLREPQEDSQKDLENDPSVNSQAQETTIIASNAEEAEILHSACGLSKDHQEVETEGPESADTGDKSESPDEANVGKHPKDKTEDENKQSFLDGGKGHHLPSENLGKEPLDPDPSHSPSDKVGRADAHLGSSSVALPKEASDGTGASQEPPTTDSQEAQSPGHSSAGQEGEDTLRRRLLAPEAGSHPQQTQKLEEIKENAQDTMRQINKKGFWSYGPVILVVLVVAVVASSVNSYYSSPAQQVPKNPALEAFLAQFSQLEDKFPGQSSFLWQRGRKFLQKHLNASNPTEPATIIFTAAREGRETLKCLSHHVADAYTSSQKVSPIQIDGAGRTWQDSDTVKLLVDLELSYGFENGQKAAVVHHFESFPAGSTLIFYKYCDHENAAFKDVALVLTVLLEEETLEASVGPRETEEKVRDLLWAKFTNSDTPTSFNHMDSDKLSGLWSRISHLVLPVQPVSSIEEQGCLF

Take `CC(C)[Si]1(C(C)C)O[C@@H](c2ccccc2)c2cc(-c3ccc(-c4ccc(Cl)c(Cl)c4)o3)nc(-c3ccccc3)c21`: the composite z-score in [1] is -0.104; in [2] it was 0.291; in assay [3], -0.0953; in assay [4], -0.0933; in assay [5] it was -0.0802; in assay [6], 0.398. For the same compound, the composite z-score is -0.39 in [7]; 0.0481 in assay [9]; -0.0645 in [10]; 0.985 in assay [11]; 1.22 in assay [15]; -0.0809 in assay [17]. Further, the composite z-score is -0.262 in assay [18], 0.123 in assay [19] and -0.108 in [20]. For the same compound, the z-score in assay [8] was 0.97 (inactive); in [12], -0.585 (inactive); in [13], -0.764 (inactive); in [14] it was 0.167 (inactive); in assay [16], -1.22 (inactive).
Consider `CCCC#C[Si](O[C@H](CC)c1cn(Cc2cccc(Cl)c2)nn1)(C(C)C)C(C)C`, for which the composite z-score in assay [1] is -0.468; in assay [2] it was -0.139; in [3], -0.0865; in assay [4], 0.85; in [5] it was 0.831; in assay [6] it was -0.0184. The composite z-score in [7] was 1.15; in assay [9], 0.0751; in assay [10] it was -0.137; in [11], 0.756; in [15] it was 1.91; in [17], -0.0068. Also, the composite z-score was found to be 0.476 in assay [18], 1.13 in [19] and 0.252 in assay [20]. In addition, the z-score in [8] was 0.414 (inactive); in assay [12], -1.19 (inactive); in assay [13], -9.34 (active); in [14], -1.52 (inactive); in assay [16], 1.5 (inactive).
As to `O=C1C[C@@](C(=O)NC2CC2)(c2ccc([N+](=O)[O-])cc2)[C@@H](c2ccc(CO)cc2I)N1C1CCCCC1`, the composite z-score in [1] was -0.407; in assay [2], 0.722; in assay [3], 0.0043; in [4], 0.496; in assay [5], 0.677; in assay [6], 1.04. The composite z-score in [7] is 1.34; in [9], 0.419; in assay [10] it was 0.075; in assay [11] it was 1.53; in [15] it was 2.82; in assay [17], -0.05. For the same compound, the composite z-score in assay [18] is 1.25; in assay [19] it was 1.07; in [20] it was -0.0828. For the same compound, the z-score in assay [8] was -0.165 (inactive); in [12], -0.457 (inactive); in assay [13], -0.173 (inactive); in [14], 1.45 (inactive); in assay [16], 0.233 (inactive).
For `CN1C(=O)C2C=CC(C(O)C#Cc3ccccc3)N(N3CCCCC3)C2C1=O` (stereo not given), the composite z-score amounted to 0.819 in assay [1]; 1.34 in assay [2]; 0.454 in assay [3]; 0.762 in assay [4]; 1.44 in assay [5]; 1.19 in assay [6]. In addition, the composite z-score in [7] was 1.19; in assay [9] it was 1.16; in assay [10], -0.0655; in [11], 0.436; in assay [15], 0.58; in [17], 0.529. Further, the composite z-score in assay [18] was -0.287; in assay [19] it was 0.964; in assay [20] it was 0.647. Besides, the z-score was -0.995 (inactive) in assay [8]; 0.54 (inactive) in [12]; -0.126 (inactive) in assay [13]; -0.296 (inactive) in [14]; 0.0497 (inactive) in [16].
With `COC(=O)C(CC#Cc1ccc2c(c1)[C@]1(C(=O)N2)[C@H](c2ccc(OCCO)cc2)N2[C@H](c3ccccc3)[C@H](c3ccccc3)OC(=O)[C@H]2[C@@H]1C(=O)N1CCc2cc(OC)c(OC)cc2C1)C(=O)OC`, the composite z-score in [1] came out at 0.931; in [2] it was 0.802; in assay [3], 0.119; in assay [4] it was 1.05; in [5], 1.42; in [6], 1.07. The composite z-score amounted to 1.25 in [7]; 1.6 in [9]; 0.876 in assay [10]; 1.57 in [11]; 3.34 in assay [15]; 0.365 in assay [17]. The composite z-score is -1.11 in assay [18], 1.07 in [19] and 0.169 in [20]. Besides, the z-score was 2.24 (inactive) in [8]; 2.12 (inactive) in assay [12]; 1.74 (inactive) in assay [13]; 5.14 (inactive) in [14]; 0.49 (inactive) in [16].
